Assay results as given in PubChem BioAssay AID709 (SRMLSC, 2007).
Among all 65,000 compounds or so, about 3,600 (5.5%) were called active. Shown is part of a subset that was picked to be rich in actives. A number with no mark means an inactive call.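 The calls were made as follows: active = at 10 µM, mean starting fluorescence two-fold or more over control wells; inactive = the rest.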

Experiment: intrinsic fluorescence of library compounds, ex339/em460 – biochemical, MLSMR library, data from DPM-DC assay, artefact control, profiling panel (AID 709);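 also: signal is the first read of a kinetic run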
Conditions: compound autofluorescence, ex339/em460 nm, NADH buffer; at 10 µM; hits give high values; 1 = no-compound wells, NADH background

SMILES | fluorescence fold increase
O=S(=O)(O)c1nc2ccccc2n1Cc1ccc(Cl)cc1 | 1.22
CCOc1nc(-c2ccc(OC)cc2)ccc1-c1noc(-c2cc(OC)c(OC)c(OC)c2)n1 | 3.92 (active)
C=CCNc1nnc(C)c2ccccc12 | 1.09
Cn1nc(-c2ccc(Cl)cc2)c2cc(C(=O)NCc3ccco3)sc21 | 2.11 (active)
CCn1ncc(C2=NOC(C(=O)N3CCN(c4ccccc4)CC3)C2)c1C (stereo not given) | 1.14
COc1ccc(CCNC(=O)c2cc(-c3ccc4c(c3)OCO4)on2)cc1OC | 1.07
COc1ccc(C2CC(c3ccc(C)cc3)Nc3nc(N)nn32)cc1 (stereo not given) | 1.09
CCN(CC)CCNC(=O)C1c2ccccc2C(=O)N(C)C1c1cn(C)c2ccccc12 (stereo not given) | 1.07
CC12CCC(C(=O)N(CCC#N)CCC#N)(CC1=O)C2(C)C (stereo not given) | 1.07
Cc1ccc(OCC(=O)Nc2ccc(-c3nnc(-c4ccco4)o3)cc2)cc1 | 1.37
CCOc1ccc(OCC)c(NC(=O)CSc2nnc(Cn3cnc4ccccc43)n2C)c1 | 1.12
O=C(c1cccs1)N(C(=O)c1cccs1)c1ccccn1 | 1.09
Cc1ccccc1CN1CCN(CC(=O)NCc2ccccn2)C1=O | 1.13
c1ccc(CSc2nnc(-c3ccco3)n2Cc2ccccc2)cc1 | 1.15
CCCn1c(=O)c2[nH]c(C3CCCC3)nc2n(CCC)c1=O | 1.03
O=C1c2ccccc2-c2ncnc3c(N4CCOCC4)cc(N4CCOCC4)c1c23 | 1.04
Cn1c(CNc2nc(-c3ccccc3)cs2)nnc1SCC(=O)c1ccccc1 | 1.05
CCOc1ccc(Cn2nnc(C(=O)Nc3ccc(OC)cc3OC)c2N)cc1 | 1.25
COc1ccc2oc(=O)c(C(=O)N3CCN(c4ccccc4F)CC3)cc2c1 | 1.41
CCOc1ccc2[nH]c(=O)c(C(c3nnnn3CCOC)N3CCOCC3)cc2c1 (stereo not given) | 5.03 (active)
CC(C)(C)NC(=O)C(c1ccco1)N(Cc1ccc2c(c1)OCO2)C(=O)Cn1nnc2ccccc21 (stereo not given) | 1.1
O=C(CSC1=Nc2ccccc2C2=NC(c3ccccc3)C(=O)N12)NCC1CCCO1 (stereo not given) | 2.12 (active)
CCOC(=O)c1cc(NC(=O)c2cccnc2)cc(C(=O)OCC)c1 | 1.12
Cc1c(C)c2cc3c4c(oc3c(C)c2oc1=O)CCCC4 | 1.64

SMILES | fluorescence fold increase
CCCn1c(O)c(CN2CCCC(C)C2)c(C)c(C#N)c1=O (stereo not given) | 1.26
Cc1ccc2c(c1)sc1ncc(NC(=O)c3ccccc3)c(=O)n12 | 2.43 (active)
Cc1cn(C2C=CC(CO)O2)c(=O)[nH]c1=O (stereo not given) | 1.07
CCOC(=O)N1CCN(C(=O)c2ccc3nc4cc(Cl)ccc4c(=O)n3c2)CC1 | 3.31 (active)
O=c1cc(-c2ccccc2)nc(N2CCCCC2)[nH]1 | 1.26
CC1(C)CC(=O)C(C2=NC(C)(C)Cc3ccccc32)=C(O)C1 | 1.05
CC(=O)c1sc2nc(SCC(=O)N3CCCCC3)[nH]c(=O)c2c1C | 2.68 (active)
COc1cc2cc(CN(CCN3CCCC3)C(=O)Nc3ccccc3Cl)c(=O)[nH]c2cc1OC | 2.13 (active)
COc1ccc(CNC(=O)c2cc3c(=O)n4ccccc4nc3n(CC3CCCO3)c2=N)cc1 (stereo not given) | 1.91
CC(=O)NC1=NC(=O)CS1 | 1.08
Cn1c(=O)c2c(nc(OCc3cccnc3)n2Cc2ccccc2)n(C)c1=O | 1.09
O=C(c1cccs1)N1CCC(c2nc3ccccc3s2)CC1 | 1.04
Cc1ccccc1NC(=O)NCc1ccco1 | 1.12
Cc1ccc(C)c(S(=O)(=O)n2cnc3ccccc32)c1 | 1.02
CC(=O)OCc1cc2cc(C)ccc2[nH]c1=O | 1.43
CCc1nnc(NC(=O)CSc2nnc(COc3ccc(C#N)cc3)n2-c2ccccc2)s1 | 1.27
CCCc1cc(=O)oc2c(C)c(O)c(CN3CCCCC3)cc12 | 2.34 (active)
c1ccc(-c2oc3ncnc(N4CCOCC4)c3c2-c2ccccc2)cc1 | 2.38 (active)
Cc1ccc(Cn2c(NC(=O)c3ccco3)nc3ccccc32)cc1 | 1.32
Cc1ccc(C(=O)Nc2nnc(-c3ccncc3)s2)o1 | 2.14 (active)
CCc1nc(Nc2ccc3nccnc3c2)c2oc3ccccc3c2n1 | 2.54 (active)
COc1ccccc1NC(=O)CN1CCN(S(=O)(=O)c2ccc(Br)cc2)CC1 | 1
Cn1c(Cc2csc(N)n2)nnc1SC/C=C/c1ccccc1 | 1.1
N#Cc1c2c(c(-c3ccccc3)[nH]c1=O)CCCC2 | 1.02

SMILES | fluorescence fold increase
Cc1ccc2oc(=O)c3cnn(CC(=O)N4CCCCCC4)c3c2c1 | 1.04
CN1CCN(Cc2c(O)ccc3c2oc(=O)c2ccccc23)CC1 | 1.15
Cn1nnc2cc(C(=O)NCCC3=CCCCC3)ccc21 | 1.03
CS(=O)(=O)NCc1ccc(C(=O)NCc2ccccc2)cc1 | 1.04
CC(C)C[C@H](NC(=O)[C@@H]1O[C@H]1C(=O)O)C(=O)NCCCCN=C(N)N | 1.01
COc1ccc(C2C(C(=O)N3CCN(c4ccc(OC)cc4)CC3)c3ccccc3C(=O)N2C)cc1 (stereo not given) | 1.12
COc1ccc(C(=O)c2oc3ccc(Br)cc3c2NC(C)=O)cc1 | 1.11
Cc1nc2ccc(NC(=O)N3CCC(c4ccccc4)C3)cc2nc1C (stereo not given) | 2.93 (active)
CCc1ccc(CCC(=O)Nc2ccc(S(N)(=O)=O)cc2)o1 | 1.08
CCN(CC)S(=O)(=O)c1ccc2[nH]cc(C(=O)NCCc3ccccc3)c(=O)c2c1 | 1.58
CCn1nc(C(=O)OCC(=O)N2c3ccccc3CC2C)c2ccccc2c1=O (stereo not given) | 1.05
C=CCSc1nc2ccccc2[nH]1 | 1.11
O=C(O)CC(c1ccccc1)n1cnnn1 (stereo not given) | 1.14
CC(C)(C)n1nc2c(c1NC(=O)c1ccc(S(=O)(=O)N3CCCC3)cc1)CS(=O)C2 (stereo not given) | 1.02
Cn1c(COc2ccc(Cl)cc2)nc2ccccc2c1=O | 1.18
Cc1cccn2c(=O)c3cc(C#N)c(=NC(=O)c4cccnc4)n(CC4CCCO4)c3nc12 (stereo not given) | 2.38 (active)
O/N=C(\c1ccc2c(c1)OCCO2)C1CCCCC1 | 1.08
c1coc(CNc2ncnc3ccccc23)c1 | 1.1
CC(CNC(=O)c1ccc(Br)o1)NC(=O)c1ccc(Br)o1 (stereo not given) | 1.02
CC(C)C1N=C2c3ccccc3N=C(SCC(=O)c3ccc(O)c(O)c3)N2C1=O (stereo not given) | 1.21
COc1ccc(OC)c(-n2cc3c(=O)n(C)c(=O)n(C)c3c2)c1 | 1.3
CCOc1ccccc1-n1c(SCC(=O)NCc2ccco2)nnc1-c1ccncc1 | 1.07
Cc1onc(-c2ccccc2)c1C(=O)N1CCOCC1 | 1.04
Cc1nn(-c2ccccc2)c2c1C(=O)NC(=O)C(C)(C)C2 | 1.03

SMILES | fluorescence fold increase
CCOC(=O)c1sc(/N=C/Nc2nc(C)c(C(=O)OCC)s2)nc1C | 4.03 (active)
CN(C)CCCn1c(N)c(C#N)c2nc(C#N)c(C#N)nc21 | 3.35 (active)
CC1(C)Cc2c(C#N)c(SCc3nc4ccccc4[nH]3)nc(N3CCOCC3)c2CO1 | 1.39
O=C1C(C=NCC2CCCO2)=C(O)c2ccccc21 (stereo not given) | 1.09
CCc1ccc2oc(=O)cc(CN3CCCCC3C)c2c1 (stereo not given) | 1.11
COc1ccc2oc(=O)c(C(=O)N3CCCc4ccccc43)cc2c1 | 1.09
CC1Cc2cc(/C(O)=C3\C(=O)C(=O)N(CCN4CCOCC4)C3c3ccccc3F)ccc2O1 (stereo not given) | 1.11
O=C1[C@@H]2C(Cc3ccc(O)cc3)NC3(C(=O)Nc4ccc(F)cc43)[C@@H]2C(=O)N1c1ccc(F)cc1 (stereo not given in full) | 1.1
CCc1ccc(NC(=O)CSc2nc3ccccc3c(=O)n2CCN2CCOCC2)cc1 | 1.09
CCCCOc1ccc(Cl)cc1CSc1nncn1N | 1.07
Cc1ccc(Cn2c(C)nc3c(c2=O)c2nc4ccccc4nc2n3Cc2ccco2)cc1 | 2.34 (active)
O=C(NCc1ccccn1)c1cnc2sccn2c1=O | 2.7 (active)
c1ccc2[nH]c(-c3nc4ccccc4[nH]3)nc2c1 | 2.21 (active)
CCOC(=O)CC1=CC(=O)Nc2ccccc2N1 | 1.15
N#Cc1nc(Cc2ccccc2)oc1NCCc1ccccc1 | 1.1
COc1ccc(-n2c(C)nc3c(cnn3-c3ccccc3)c2=O)cc1 | 1.1
O=c1cc(Cn2nnc(-c3ccc(Cl)cc3)n2)nc2sccn12 | 1.22
O=C(Nc1ncc2c(n1)CC(c1ccco1)CC2=O)c1ccc(Cl)cc1 (stereo not given) | 1.05
CCCCNc1nc2ccccc2nc1NS(=O)(=O)c1cccs1 | 1.35
Cc1ccc2c(c1)c1ncnc(N3CCc4ccccc4C3)c1n2C | 3.33 (active)
COC(=O)C(CC(=O)Nc1cc(C)ccc1C)Nc1ccccc1OC (stereo not given) | 1.02
Cc1ccc2[nH]c(=O)c(COC(=O)c3ccccn3)cc2c1 | 1.42
CNC(=O)Nc1cc(C(C)(C)C)no1 | 1.07
